In PubChem BioAssay (NCATS):
Records with an inconclusive call do not appear. Entries that show only a call come without a potency. Activity calls are given as the source filed them. Unless noted, the call rests on the fitted dose curve.

Tests used:
[1] = target: Peroxisome proliferator-activated receptor delta (Homo sapiens) (UniProt Q03181); test: qHTS assay for small molecule agonists of peroxisome proliferator-activated receptor delta signaling (AID 588534)
In short: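 Agonist-mode beta-lactamase reporter readout (CCF4 dye, 2 h at RT) after 18 h at 37 °C exposure to a titration; Hill-equation fitting gave EC50 and maximal response.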

[2] = qHTS assay for small molecule antagonists of peroxisome proliferator-activated receptor delta signaling (AID 588535; active means well fitted inhibition curve with a large enough effect in the signal ratio, with a control signal flat, not every such curve was filed as active; the % refers to the signal ratio;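 on max response: cells co-treated with a PPAR-delta agonist as stimulator during compound exposure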); settings: HEK293T PPARd-UAS-bla, beta-lactamase FRET ratio, 18 h; 460 nm channel
In short: (§1)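 Titrations were run on PPAR-delta-UAS-bla HEK293T cells in charcoal/dextran-stripped serum, incubated 18 h at 37 C. CCF4 fluorescence (460/530 nm) after 2 h RT; Hill equation yields IC50 and maximal response.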

[3] = target: Peroxisome proliferator-activated receptor delta (Homo sapiens) (UniProt Q03181); test: as above
In short: as §1

[4] = target: Peroxisome proliferator-activated receptor gamma (Homo sapiens) (UniProt P37231); test: qHTS assay for small molecule agonists of peroxisome proliferator-activated receptor gamma signaling (AID 588536; active means well fitted curve in the direction sought with a large enough effect in the signal ratio, with a control signal flat, not every such curve was filed as active; the % refers to the signal ratio)
Chain of Peroxisome proliferator-activated receptor gamma (Homo sapiens) (P37231 whole entry, looked up): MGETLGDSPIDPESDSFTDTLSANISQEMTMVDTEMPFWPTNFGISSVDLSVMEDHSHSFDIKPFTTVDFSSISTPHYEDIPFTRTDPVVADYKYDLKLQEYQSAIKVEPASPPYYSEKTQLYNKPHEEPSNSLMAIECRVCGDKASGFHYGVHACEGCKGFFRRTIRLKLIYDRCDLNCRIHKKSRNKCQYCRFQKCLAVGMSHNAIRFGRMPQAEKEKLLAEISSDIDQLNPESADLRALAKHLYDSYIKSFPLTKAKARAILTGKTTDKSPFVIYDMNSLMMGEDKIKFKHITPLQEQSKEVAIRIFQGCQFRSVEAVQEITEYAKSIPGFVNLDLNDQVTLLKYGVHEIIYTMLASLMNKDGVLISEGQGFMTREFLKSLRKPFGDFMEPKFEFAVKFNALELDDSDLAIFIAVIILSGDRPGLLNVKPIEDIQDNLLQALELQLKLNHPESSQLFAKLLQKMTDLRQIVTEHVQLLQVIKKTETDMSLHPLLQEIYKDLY
In short: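 Compound treatment: 16 h, 37 C, HEK293 GeneBLAzer cells. Detection: CCF4, 2 h RT. Values: Hill-fit EC50, efficacy as % of 2 uM rosiglitazone.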

[5] = target: Vitamin D3 receptor (Homo sapiens) (UniProt P11473); test: qHTS assay for small molecule antagonists of vitamin D receptor signaling (AID 588541);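 further: receptor activated by calcitriol during compound treatment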
Chain of Vitamin D3 receptor (Homo sapiens) (P11473 whole entry, looked up): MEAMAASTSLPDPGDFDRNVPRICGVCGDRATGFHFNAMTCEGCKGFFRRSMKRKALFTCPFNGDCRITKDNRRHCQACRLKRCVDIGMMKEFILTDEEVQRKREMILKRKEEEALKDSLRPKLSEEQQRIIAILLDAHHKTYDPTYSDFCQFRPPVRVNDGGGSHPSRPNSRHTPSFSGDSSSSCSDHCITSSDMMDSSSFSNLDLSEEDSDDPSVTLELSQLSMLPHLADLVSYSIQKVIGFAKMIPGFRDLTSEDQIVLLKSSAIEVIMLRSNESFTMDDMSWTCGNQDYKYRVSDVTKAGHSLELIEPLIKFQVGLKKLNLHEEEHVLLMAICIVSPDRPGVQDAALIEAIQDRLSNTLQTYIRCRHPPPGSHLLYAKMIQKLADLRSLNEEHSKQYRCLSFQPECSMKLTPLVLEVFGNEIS
In short: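 Antagonist-mode beta-lactamase reporter assay: HEK293T VDR-UAS-bla cells were exposed to titrated compound alongside 1-alpha,25-dihydroxyvitamin D3 at 3 nM final for 16 h. Values were normalized to the 50 nM agonist control and DMSO basal, with IC50 and efficacy from Hill equation fits.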

[6] = qHTS assay for small molecule agonists of retinoid X receptor alpha signaling (AID 588544); settings: HEK293T RXRa-UAS-bla, beta-lactamase reporter, 18 h; 530 nm emission
[7] = target: Retinoic acid receptor RXR-alpha (Homo sapiens) (UniProt P19793); test: as above
Chain of Retinoic acid receptor RXR-alpha (Homo sapiens) (P19793 whole entry, looked up): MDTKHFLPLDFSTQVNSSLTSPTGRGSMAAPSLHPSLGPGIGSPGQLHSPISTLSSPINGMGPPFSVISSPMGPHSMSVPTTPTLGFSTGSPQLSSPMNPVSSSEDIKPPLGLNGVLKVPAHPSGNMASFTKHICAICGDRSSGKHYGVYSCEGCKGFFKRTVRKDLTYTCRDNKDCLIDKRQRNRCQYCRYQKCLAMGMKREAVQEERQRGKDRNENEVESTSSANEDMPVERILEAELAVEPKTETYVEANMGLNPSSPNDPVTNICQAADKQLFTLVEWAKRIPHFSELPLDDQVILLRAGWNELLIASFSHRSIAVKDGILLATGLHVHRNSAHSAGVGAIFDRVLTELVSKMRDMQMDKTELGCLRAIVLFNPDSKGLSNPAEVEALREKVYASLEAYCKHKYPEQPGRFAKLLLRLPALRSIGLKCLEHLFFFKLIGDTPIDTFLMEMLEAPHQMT

[8] = qHTS assay for small molecule antagonists of retinoid X receptor alpha signaling (AID 588546; active means well fitted inhibition curve with a large enough effect in the signal ratio, with a control signal flat, not every such curve was filed as active; the % refers to the signal ratio;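 further: cells stimulated with 9-cis-retinoic acid as agonist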); settings: HEK293T RXRa-UAS-bla, beta-lactamase ratio, antagonist mode; measured here: W530 green channel, cytotoxicity proxy
In short: (§2)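 Beta-lactamase reporter inhibition, read as CCF4 fluorescence ratio (ex 405, em 460/530 nm) after 2 h at RT. HEK293T UAS-bla cells, 2500/well, were stimulated with 9-cis-RA at 500 or 100 nM final alongside test compound for 18 h at 37 C.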

[9] = target: Retinoic acid receptor RXR-alpha (Homo sapiens) (UniProt P19793); test: as above; settings: HEK293T RXRa-UAS-bla, beta-lactamase ratio, antagonist mode
In short: as §2

[10] = qHTS assay for small molecule activators of the p53 signaling pathway (AID 651743; active means well fitted activation curve with a large enough effect in the signal ratio, not every such curve was filed as active; the % refers to the signal ratio); settings: HCT-116 p53RE-bla, beta-lactamase FRET ratio, 16 h; activation: stronger effect = higher value
In short: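 After 16 hours compound treatment at 37 C, HCT-116 cells stably expressing p53RE-driven beta-lactamase were loaded with LiveBLAzer B/G FRET substrate for 2 hours at room temperature. Fluorescence intensity served as the p53 activation read-out.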

[11] = qHTS assay for small molecule activators of the nuclear factor-kappa B (NF-kB) signaling pathway (AID 651749; active means well fitted activation curve with a large enough effect in the signal ratio; the % refers to the signal ratio); settings: NF-kB-bla ME-180 cells, beta-lactamase FRET ratio, 16 h; activation: stronger effect = higher value
In short: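 Activation measured after 16 hr compound treatment at 37C, 5% CO2, of 2,000 ME-180 cells/well stably expressing an NF-kB response element–driven beta-lactamase reporter, via FRET-disruption fluorescence.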

[12] = qHTS assay for environmental chemicals that activate the Aryl hydrocarbon Receptor (AhR) signaling pathway (AID 651777; active means well fitted curve in the direction sought with a large enough effect; an effect the other way counts as inactive or inconclusive; further: nearly all actives have a fitted effect of over 15% in size; further: potency means the concentration at half of the fitted maximal effect); settings: 1A2-DRE human hepatoma cells, luciferase, 24 h; activation: stronger effect = higher value
In short: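 AhR activation is scored as a rise in luciferase from a stable DRE–CYP1A2 promoter construct in human hepatoma cells. Treatment lasts 24 hr at 37 C; detection uses One-Glo after 30 min at room temperature.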

[13] = target: Peroxisome proliferator-activated receptor alpha (Homo sapiens) (UniProt Q07869); test: qHTS assay for small molecule agonists of the peroxisome proliferator-activated receptor alpha (PPARalpha) signaling pathway (AID 651778; active means well fitted curve in the direction sought with a large enough effect; an effect the other way counts as inactive or inconclusive); settings: PathHunter PPARalpha complementation, chemiluminescence, 6 h; max response: stronger effect = higher value
Chain of Peroxisome proliferator-activated receptor alpha (Homo sapiens) (Q07869 whole entry, looked up): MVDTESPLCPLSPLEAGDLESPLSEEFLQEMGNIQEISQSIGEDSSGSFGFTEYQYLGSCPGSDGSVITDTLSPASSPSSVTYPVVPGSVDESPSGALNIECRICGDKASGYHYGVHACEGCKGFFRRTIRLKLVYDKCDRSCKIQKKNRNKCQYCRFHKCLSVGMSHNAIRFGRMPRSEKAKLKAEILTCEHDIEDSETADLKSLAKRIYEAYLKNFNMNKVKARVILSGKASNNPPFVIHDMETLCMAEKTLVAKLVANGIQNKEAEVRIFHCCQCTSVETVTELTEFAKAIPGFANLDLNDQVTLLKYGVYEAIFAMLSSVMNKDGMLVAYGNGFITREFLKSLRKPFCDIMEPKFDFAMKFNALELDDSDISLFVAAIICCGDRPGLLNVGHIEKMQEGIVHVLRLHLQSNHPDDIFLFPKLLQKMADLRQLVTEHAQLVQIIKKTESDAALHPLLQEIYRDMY
In short: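 Chemiluminescence from complemented enzyme reported PPARalpha activation in cells after 6 hr of compound treatment at 37 C. The detection reagent was incubated for 60 min at room temperature, and compounds were scored as agonists.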

[14] = qHTS assay for small molecule agonists of the antioxidant response element (ARE) signaling pathway measured by Nrf2-dependant transcriptional activity (AID 720636; active means well fitted curve in the direction sought with a large enough effect in the repeat runs; an effect the other way counts as inactive or inconclusive;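 further: HepG2 cells with an ARE-driven luciferase reporter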)
In short: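 First, ARE-luc HepG2 cells attached for 6 hr at 37 C in 1% dialyzed FBS medium. Next, compound or DMSO was added and incubated 16 hr. Finally, ONE-Glo reagent was added and luminescence measured after 30 min.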

[15] = qHTS assay for small molecule agonists of the antioxidant response element (ARE) signaling pathway measured by Nrf2-dependant transcriptional activity - cell viability counter screen (AID 720653; active means well fitted curve in the direction sought with a large enough effect in the repeat runs; an effect the other way counts as inactive or inconclusive); settings: ARE-bla HepG2 viability, CellTiter-Glo ATP luminescence, 16 h; max response: stronger effect = lower value
In short: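 Cytotoxicity counter screen: intracellular ATP quantified by CellTiter-Glo luminescence in the same ARE-bla HepG2 plates, after 16 h compound exposure and a 2 h beta-lactamase substrate step.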

[16] = qHTS assay for cell viability of HEK293 cells (AID 743288; active means well fitted curve in the direction sought with a large enough effect; an effect the other way counts as inactive or inconclusive; further: nearly all actives have a fitted effect of over 50% in size); settings: ATP luminescence (CellTiter-Glo), 18 h; max response: stronger effect = lower value
In short: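 ATP luminescence (CellTiter-Glo) reports metabolically competent cell number after parental HEK293 cells, 2,000/well, were treated with DMSO-dissolved compounds for 18 h at 37 C; reagent incubation 30 min, room temperature.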

[17] = qHTS assay for cell viability of the p53RE-bla HCT-116 cell line (AID 743292; active means well fitted curve in the direction sought with a large enough effect; an effect the other way counts as inactive or inconclusive; further: nearly all actives have a fitted effect of over 55% in size)
In short: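 Quantitative high-throughput format: compounds in DMSO were pinned onto p53RE-bla HCT-116 cells (4,000/well) and incubated 16 h at 37 C. Total intracellular ATP, read by CellTiter-Glo luminescence, reflects viable cell number.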

[18] = target: Nuclear receptor subfamily 1 group I member 2 (Rattus norvegicus) (UniProt Q9R1A7); test: qHTS assay for small molecule activators of the rat pregnane X receptor (rPXR) signaling pathway (AID 651751; call rule not given here); settings: rPXR reporter cells, luciferase (One-Glo), 24 h
Chain of Nuclear receptor subfamily 1 group I member 2 (Rattus norvegicus) (Q9R1A7 whole entry, looked up): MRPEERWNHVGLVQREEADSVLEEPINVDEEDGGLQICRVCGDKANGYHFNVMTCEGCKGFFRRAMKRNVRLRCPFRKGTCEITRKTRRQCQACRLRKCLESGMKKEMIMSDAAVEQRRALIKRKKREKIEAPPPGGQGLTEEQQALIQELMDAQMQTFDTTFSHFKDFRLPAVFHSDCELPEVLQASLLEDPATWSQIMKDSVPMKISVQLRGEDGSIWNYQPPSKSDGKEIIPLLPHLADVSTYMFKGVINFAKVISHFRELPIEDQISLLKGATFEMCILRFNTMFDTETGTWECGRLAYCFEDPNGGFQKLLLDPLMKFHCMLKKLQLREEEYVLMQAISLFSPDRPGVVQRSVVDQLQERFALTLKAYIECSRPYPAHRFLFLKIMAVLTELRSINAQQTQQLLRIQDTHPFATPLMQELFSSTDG

[19] = qHTS assay for small molecule activators of the human pregnane X receptor (PXR) signaling pathway (AID 720659; call rule not given here)
[20] = qHTS assay for small molecule agonists of the antioxidant response element (ARE) signaling pathway (AID 651741; active means well fitted activation curve with a large enough effect in the signal ratio; the % refers to the signal ratio; further: potency means the concentration at half of the fitted maximal effect)
In short: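 Beta-lactamase reporter under ARE control in HepG2 cells, 2,000 per well, was induced by 16 h compound treatment at 37 C. Read-out was fluorescence from LiveBLAzer B/G FRET substrate after 2 h at room temperature.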

[21] = Cell Viability - LYMP2-004 (AID 966; active means well fitted curve in the direction sought with a large enough effect; an effect the other way counts as inactive or inconclusive; further: nearly all actives have a fitted effect of over 65% in size)
In short: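 AC50 values come from Hill modelling of concentration-dependent loss of intracellular ATP, measured by CellTiter-Glo luminescence. Human LYMP2-004 lymphoblastoid cells (2500/well) were exposed to compound for 24 h at 37 C.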

[22] = Cell Viability - LYMP2-025 (AID 976; active means well fitted curve in the direction sought with a large enough effect; an effect the other way counts as inactive or inconclusive)
In short: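 Cytotoxicity read as loss of intracellular ATP (luciferase luminescence) after 24 h compound treatment at 37 C. Uses LYMP2-025 lymphoblastoid cells in 1536-well format; Hill-equation modelling gives AC50; tetraoctylammonium bromide as positive control.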

[23] = S16 Schwann cell PMP22 intronic element beta-lactamase assay (AID 624044); settings: S16 rat Schwann cells, PMP22 element beta-lactamase FRET, 24 h; ratio activity, negative = inhibition: at 38.3 µM (top of the series); further: nearly all actives have a fitted effect of over 15% in size
In short: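 Beta-lactamase reporter under a PMP22 intronic regulatory element in stable S16 rat Schwann cells; 24 h compound exposure. 460 nm blue signal normalized between DMSO (0%) and potassium clavulanate, with 535 nm FRET tracking viability; curves classed by r2 and response.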

[24] = target: Peroxisome proliferator-activated receptor gamma (Homo sapiens) (UniProt P37231); test: qHTS assay for small molecule antagonists of peroxisome proliferator-activated receptor gamma signaling (AID 588537; active means well fitted inhibition curve with a large enough effect in the signal ratio, with a control signal flat, not every such curve was filed as active; the % refers to the signal ratio;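 further: reporter cells co-stimulated with 50 nM rosiglitazone agonist during compound treatment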)
In short: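 Antagonist-mode β-lactamase reporter screen run as a titration series. HEK293 PPARγ-UAS-bla cells are stimulated with rosiglitazone (50 nM final) for 16 h, then CCF4 is read at 460/530 nm. Data are scaled between DMSO and rosiglitazone and fitted to the Hill equation.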

[25] = target: Vitamin D3 receptor (Homo sapiens) (UniProt P11473); test: qHTS assay for small molecule agonists of vitamin D receptor signaling (AID 588543)
In short: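 β-lactamase reporter, VDR-UAS-bla HEK293T, agonist mode. Cells plated 5 h at 37 °C, compound titration 16 h at 37 °C, CCF4 dye 2 h RT, ratio 460/530 nm. Hill fit → EC50, efficacy vs 50 nM 1α,25-(OH)2D3.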

[26] = target: Thyroid hormone receptor beta (Homo sapiens) (UniProt P10828); test: qHTS assay for small molecule antagonists of thyroid hormone receptor beta signaling (AID 588547; active means well fitted inhibition curve with a large enough effect in the signal ratio, with a control signal flat, not every such curve was filed as active; the % refers to the signal ratio;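 further: cells stimulated with 0.4 nM T3 agonist during compound exposure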); settings: TR-UAS-bla HEK293, beta-lactamase ratio, antagonist mode, 18 h
Chain of Thyroid hormone receptor beta (Homo sapiens) (P10828 whole entry, looked up): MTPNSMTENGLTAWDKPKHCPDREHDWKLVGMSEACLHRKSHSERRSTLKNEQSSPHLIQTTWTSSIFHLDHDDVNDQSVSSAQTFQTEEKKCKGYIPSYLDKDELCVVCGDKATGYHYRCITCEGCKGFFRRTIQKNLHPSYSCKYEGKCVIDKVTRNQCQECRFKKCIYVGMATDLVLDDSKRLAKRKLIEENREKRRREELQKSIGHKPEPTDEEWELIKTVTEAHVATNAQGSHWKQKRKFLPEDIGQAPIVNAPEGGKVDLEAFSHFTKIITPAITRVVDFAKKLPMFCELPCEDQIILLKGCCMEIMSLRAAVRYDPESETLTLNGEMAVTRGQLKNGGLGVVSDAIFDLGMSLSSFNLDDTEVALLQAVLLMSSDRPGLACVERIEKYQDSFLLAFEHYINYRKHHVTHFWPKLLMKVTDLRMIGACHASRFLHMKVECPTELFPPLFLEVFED
In short: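 Inhibition of T3-driven (0.4nM final) beta-lactamase reporter activity was measured over 0.59 nM to 92 uM compound after 18 h at 37 C. The cells were GripTite HEK293 TR-UAS-bla in charcoal/dextran-stripped serum, with CCF4 ratio read-out and IC50 from Hill fits.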

[27] = target: Thyroid hormone receptor beta (Homo sapiens) (UniProt P10828); test: qHTS assay for small molecule agonists of thyroid hormone receptor beta signaling (AID 588545)
In short: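 Beta-lactamase reporter activity under TR response element control is measured in HEK 293 cells after 18 hrs compound exposure. Signal is ratiometric CCF4 fluorescence, 460/530 nm.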

Chain of Peroxisome proliferator-activated receptor delta (Homo sapiens) (Q03181 whole entry, looked up): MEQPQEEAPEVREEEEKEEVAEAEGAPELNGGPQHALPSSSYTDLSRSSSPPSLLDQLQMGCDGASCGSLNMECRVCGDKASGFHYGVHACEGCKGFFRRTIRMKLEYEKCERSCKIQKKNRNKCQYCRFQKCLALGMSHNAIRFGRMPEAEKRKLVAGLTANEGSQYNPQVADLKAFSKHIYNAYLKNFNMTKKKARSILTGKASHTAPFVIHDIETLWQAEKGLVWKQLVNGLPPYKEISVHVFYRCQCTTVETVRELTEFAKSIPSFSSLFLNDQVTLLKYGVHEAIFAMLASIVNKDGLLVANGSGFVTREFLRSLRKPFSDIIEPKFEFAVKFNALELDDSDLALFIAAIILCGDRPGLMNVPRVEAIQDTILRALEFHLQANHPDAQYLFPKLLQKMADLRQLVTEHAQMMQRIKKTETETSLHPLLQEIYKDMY

COP(=O)(OC)O/C(C)=C/C(=O)N(C)C
outcome [1]: inactive | max response [2]: -17.4% | Potency [3]: inactive | Potency [4]: inactive | Potency [5]: inactive | max response [6]: -0.0825% | Potency [7]: inactive | max response [8]: 0.42% | max response [9]: -0.431% (inactive) | activation [10]: -0.0413% (inactive) | activation [11]: -1.74% (inactive) | activation [12]: 1.01% (inactive) | max response [13]: -1.78% (inactive) | Potency [14]: inactive | max response [15]: 15.8% (inactive) | max response [16]: 2.37% (inactive) | Potency [17]: inactive | max response [18]: 1.37% (inactive) | outcome [19]: inactive

CO
outcome [1]: inactive | Potency [20]: 42.2 µM (active)

Cc1ccccc1
Potency [21]: inactive | Potency [22]: inactive | outcome [1]: inactive | Potency [23]: inactive

Cc1cc(C)c(N)c(Cl)c1
outcome [1]: inactive

CCCCCCCCCCCCCO
outcome [1]: inactive

C=CCCC
outcome [1]: inactive | Potency [20]: 66.8 µM (active) | Potency [12]: 22.4 µM (active)

CC(C)(O)C(=O)O
outcome [1]: inactive

CC1=NNC(=O)N(/N=C/c2cccnc2)C1
outcome [1]: inactive | Potency [4]: inactive | Potency [24]: inactive | Potency [5]: inactive | outcome [25]: inactive | max response [6]: -7.06% | Potency [7]: inactive | max response [8]: -9.27% | max response [9]: -13.2% (inactive) | activity change % (negative = inhibition) [26]: -22% (inactive) | activation [10]: 3.81% (inactive) | activation [11]: 0.0556% (inactive) | activation [12]: -0.299% (inactive) | max response [13]: -0.256% (inactive) | Potency [14]: inactive | max response [15]: -9.52% (inactive) | max response [16]: -11.1% (inactive) | Potency [17]: inactive | max response [18]: -1.81% (inactive) | outcome [19]: inactive

CC(C)C(C(=O)OC(C#N)c1cccc(Oc2ccccc2)c1)c1ccc(Cl)cc1 (centres undefined)
outcome [1]: inactive | max response [2]: -0.258% | Potency [3]: inactive | Potency [4]: inactive | Potency [27]: inactive | activation [10]: 0.961% (inactive) | activation [12]: 2.62% (inactive) | max response [13]: 0.669% (inactive) | Potency [14]: inactive | max response [15]: -14.8% (inactive) | max response [16]: -26.6% (inactive) | Potency [17]: inactive

COc1c(Cl)ccc(Cl)c1C(=O)O
outcome [1]: inactive

Clc1nc2ccccc2nc1Cl
outcome [1]: inactive

CC1CCC(C(C)C)C(O)C1 (centres undefined)
outcome [1]: inactive

Cc1cc(C)cc(O)c1
outcome [1]: inactive

C=CCOc1nc(OCC=C)nc(OCC=C)n1
outcome [1]: inactive

NC(=O)NC(N)=O
outcome [1]: inactive

C/C(C=O)=C/c1ccccc1
outcome [1]: inactive

CCCCCCCC[Si](OCC)(OCC)OCC
outcome [1]: inactive

c1ccc2n[nH]nc2c1
outcome [1]: inactive

CCOCCOCCOCC
outcome [1]: inactive

CCC(Cl)CC(Cl)C(Cl)C(Cl)C(Cl)C(C)Cl (centres undefined)
outcome [1]: inactive
